Screening data from PubChem BioAssay.
hiPSC survival = hiPSC single-cell survival enhancement | ATPlite luminescence; 100% = ROCK inhibitor wells, 0% = DMSO | hit rate 0.044% among 360,000 | survival enhancement, % at 20 µM | AID 602274; in the data active = survival enhancement above about 18%;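 note: cells exposed to compounds for 16 hours before the ATP read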
KKLEB tox = CF airway cell cytotoxicity counter-screen; AID 602141; hit rate 0.36% among 360,000; activity change (cytotoxicity), % at 5 µM; KKLEB CF airway cells viability, ATPlite luminescence, overnight; hits give low values; cells stimulated with P. aeruginosa culture filtrate;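 active = corrected activity change at or below -50% at 5 µM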
LGR2 inh = inhibitors of bursicon-induced Drosophila LGR2 receptor cAMP signaling; hit rate 0.35% among 380,000; AID 720647; inhibition, % at 9.99 µM; HEK293 LGR2, CRE-luciferase, bursicon-stimulated, 4 h;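 active = drop in luminescence signal, shown as inhibition above about 50% in the replicate tests, limit read from the data, passing the limit was not always enough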;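 note: agonist challenge used bursicon conditioned medium at about half maximal strength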
TWEAK-Fn14 inh = TWEAK-Fn14 signaling inhibition; TWEAK-stimulated Fn14 reporter cells, luciferase luminescence, 8 h; AID 1159606; inhibition, % at 10 µM; hit rate 2% among 360,000; in the data active = inhibition above about 50%
HIF-2a block = HIF-2a inhibition; AID 624352; hit rate 0.72% among 360,000; inhibition, % at 18.8 µM; 786-0 RCC cells HIF-2a reporter, luciferase luminescence, overnight;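 active = inhibition of the luminescence signal of 40% or more relative to plate controls, in a single-dose primary screen at 18.75 µM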
CF NFkB block = cystic fibrosis NF-kB activation inhibition. KKLEB NF-kB-GFP reporter, PAF-induced, GFP fluorescence overnight. inhibition, % at 5 µM. AID 588850. hit rate 0.86% among 360,000;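 active = at least 50% inhibition at 5 µM, scaled per plate between neutral and stimulator controls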;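 note: PAF is a Pseudomonas aeruginosa culture filtrate used as stimulus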
CF NFkB conf = confirmation of cystic fibrosis induced NF-kB inhibitors; shares compounds with CF NFkB block; hit rate 64% among 1,300; KKLEB CF airway cells, PAF-induced NF-kB-GFP fluorescence, overnight; inhibition, % at 5 µM; in the data active = inhibition above about 40%;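 note: stimulus PAF is a Pseudomonas aeruginosa filtrate and not platelet activating factor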
Mdm2 MdmX conf = confirmation of inhibitors of human Mdm2/MdmX interaction, set 2. shares compounds with HIF-2a block. hit rate 99% among 740. SaOS-2 split-luciferase Mdm2/MdmX complementation, luminescence. AID 504601. inhibition, % at 8 µM;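 active = mean inhibition of the luminescence signal across two replicates at or above 26 percent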
HIF-2a inh conf = HIF-2a inhibition, single concentration confirmation. shares compounds with HIF-2a block. 786-0 RCC cells, HIF-2a luciferase reporter luminescence, overnight. inhibition, % at 18.8 µM. hit rate 56% among 1,800. AID 651580;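 active = mean inhibition across four replicates of at least 40 percent at the single tested concentration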
HIF-1a counter = counter-screen for HIF-2a inhibitors: HIF-1a inhibition in MiaPaCa-2 cells; shares compounds with HIF-2a block; MiaPaCa-2 HIF-1a luciferase reporter, desferoxamine, overnight; inhibition, % at 18.8 µM; hit rate 72% among 1,800; AID 651589;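 active = mean inhibition of the reporter signal across four replicates at the single tested dose of 50% or more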
Numbers stand for hits; – = inactive; · = no result given. This is a sample that favours compounds with a hit; in the whole collection about 2.3% have one here.

SMILES	hiPSC survival	KKLEB tox	LGR2 inh	TWEAK-Fn14 inh	HIF-2a block	CF NFkB block	CF NFkB conf	others
CN(C)Cc1ccccc1OC(=O)N(C)C	–	–	·	–	–	–	·
O=C(Cc1ccccc1)N1C[C@@H]2[C@H](c3ccccc31)[C@@H](CO)N2Cc1ccccc1	·	·	–	·	·	·	·
COc1ccc(-c2ccc3n(c2=O)C[C@H]2[C@H](CO)[C@@H](C(=O)O)[C@@H]3N2C(=O)c2ccccc2F)cc1	·	·	–	·	·	·	·
Cc1ccccc1S(=O)(=O)N1[C@@H]2c3ccc(-c4cccnc4)c(=O)n3C[C@H]1[C@H](CO)[C@H]2C(=O)O	·	·	–	·	·	·	·
CCN1[C@@H]2c3ccc(-c4cccc(C(=O)N(C)C)c4)c(=O)n3C[C@H]1[C@H](CO)[C@H]2C(=O)OC	·	·	–	·	·	·	·
COC(=O)[C@@H]1[C@@H](CO)[C@@H]2Cn3c(ccc(-c4cccnc4)c3=O)[C@H]1N2S(=O)(=O)c1ccccc1C	·	·	–	·	·	·	·
O=c1[nH]c2ccccc2n1C1CCN(C(c2cccs2)c2nnnn2Cc2ccccc2)CC1 (configuration not stated)	–	-79	–	–	–	86	·
CC12CC[C@H]3[C@@H](CCC4(O)C[C@H](O)CCC34/C=N/NC(=O)Cc3ccccc3)C1(O)CCC2C1=CC(=O)OC1 (some centres not stated)	–	–	–	–	–	–	·
COc1ccc(C(CNC(=O)Cc2ccc(Cl)c(Cl)c2)N2CCCCC2)cc1 (configuration not stated)	–	–	–	–	–	–	·
CCCC[C@@H](C)C[C@@H](C)C(=O)N(C)[C@@H](CC(C)C)C(=O)N[C@H](C(=O)N(C)[C@H](C(=O)N1C[C@@H](O)C[C@H]1C(=O)N1C(=O)C=C[C@@H]1C)C(C)C)C(C)OC(C)=O (some centres not stated)	–	-88.3	·	51.5	53.2	84.2	·	Mdm2 MdmX conf=99.9
CCCCn1c(=O)c(C(=O)NCc2ccccc2)c(O)c2ccccc21	–	–	–	–	–	–	·
CC(C)CCNC(=O)c1c(N)n(Cc2ccc3c(c2)OCO3)c2nc3ccccc3nc12	–	–	·	–	–	–	·
Cc1ccc(OC(=O)N(C)C[C@@H]2OCc3ccccc3-c3c(n(C)c4ccccc34)C(=O)N([C@@H](C)CO)C[C@H]2C)cc1	·	·	–	·	·	·	·
NC(=O)c1c(Br)n(C2OC(CO)C(O)C2O)c2ncnc(N)c12 (configuration not stated)	–	–	–	–	–	60.7	60.5
CN(C)CC(C(=O)Cc1ccccc1)c1ccccc1 (configuration not stated)	–	–	–	–	96.8	59.1	–	HIF-2a inh conf=–;HIF-1a counter=105.6
N#Cc1c(Br)n(C2OC(CO)C(O)C2O)c2ncnc(N)c12 (configuration not stated)	–	–	–	–	–	73.0	84.0
COc1ccc(C(c2nnnn2-c2ccc(OC)cc2)N2CCC(n3c(=O)[nH]c4ccccc43)CC2)cc1 (configuration not stated)	–	–	–	–	–	92.2	90.2
CC(C)(C)n1nnnc1C(C1CC1)N1CCC(n2c(=O)[nH]c3ccccc32)CC1 (configuration not stated)	–	–	–	–	–	–	·
C[C@H]1CN([C@@H](C)CO)C(=O)c2c(c3ccccc3n2C)-c2ccccc2CO[C@H]1CN(C)C(=O)Oc1ccccc1	·	·	–	·	·	·	·
COc1cc(C2c3cc4c(c(O)c3CC3COC(=O)C32)OCO4)cc(OC)c1OC (configuration not stated)	–	–	–	–	–	50.6	90.2
CNc1cc(Cl)c2nonc2c1[N+](=O)[O-]	48.2	–	104.2	–	95.2	84.0	–	HIF-2a inh conf=93.0;HIF-1a counter=105.7
CCCCCn1c(NC(=O)c2ccco2)c(C(=O)OCC)c2nc3ccccc3nc21	–	–	·	81	–	–	·
C[C@H]1CCC[C@@H](O)CCC/C=C/c2cc(O)cc(O)c2C(=O)O1	–	–	–	59.0	–	51.1	46.5
COC(=O)[C@@H]1[C@@H](CO)[C@@H]2Cn3c(ccc(-c4cccc(OC)c4)c3=O)[C@H]1N2CC1CC1	·	·	–	·	·	·	·
CC1=CC(C)CC(C)OC(=O)CC(c2ccc(O)cc2)NC(=O)C(Cc2c(Br)[nH]c3ccccc23)N(C)C(=O)C(C)NC(=O)C(C)C1 (configuration not stated)	–	-81.0	81.7	–	–	90.9	·
SMILES	hiPSC survival	KKLEB tox	LGR2 inh	TWEAK-Fn14 inh	HIF-2a block	CF NFkB block	CF NFkB conf	others
CC=Cc1ccc2n(c1=O)C[C@H]1[C@H](CO)[C@@H](C(=O)O)[C@@H]2N1S(=O)(=O)c1ccccc1F (mixture of isomers)	·	·	–	·	·	·	·
NC(=Nc1ccccc1)NN=Cc1c[nH]c2ccccc12	–	–	–	–	–	66.9	55.1
O=C(Cc1ccccc1)N1CCCCN2[C@H](CO)[C@@H](c3ccc(C#Cc4ccccc4)cc3)[C@H]2C1	·	·	–	·	·	·	·
Oc1ccc(Br)cc1CN1CCN(c2ccccc2)CC1	–	–	·	–	–	62.4	–
O=c1[nH]c2ccccc2n1C1CCN(C(CCc2ccccc2)c2nnnn2Cc2ccccc2)CC1 (configuration not stated)	–	-82.1	99.4	93.9	66.6	83.5	·	HIF-2a inh conf=–;HIF-1a counter=105.3
O=c1[nH]c2ccccc2n1C1CCN(C(c2cc3ccccc3o2)c2nnnn2-c2ccc3c(c2)OCCO3)CC1 (configuration not stated)	–	–	95.9	78.3	–	79.7	105.8
C[C@@H]([C@@H](O)c1ccccc1)N(C)C(=O)Cc1ccccc1	–	–	–	–	–	–	·
COc1ccc(Oc2cc(NC(=O)c3nn(C)cc3[N+](=O)[O-])cc([N+](=O)[O-])c2)cc1	–	–	–	–	93.7	58.8	107.5	Mdm2 MdmX conf=84.5
COC(=O)[C@H]1[C@H](CO)[C@H]2Cn3c(ccc(-c4ccccc4)c3=O)[C@@H]1N2CCc1ccccc1	·	·	–	·	·	·	·
CCOC(=O)c1cnc(SCc2ccc(Cl)c(Cl)c2)nc1N1CC1	–	–	–	–	–	66.6	–
